A short description of assay [1]: optical density shifts of acrAB sulA E. coli – strain DRC41, OD650, 48 h, E. coli filamentation inducer project, primary screen (AID 1152).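 Note: E. coli MC1000 strain DRC41 lacking acrAB efflux pump and sulA.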 Particulars: higher = more signal, called active from +8 up or from −8 down.
Assay [2] in a line: probe aLefty1 binding on compound microarray – biochemical, small-molecule microarray, 635/667 nm fluorescence, primary screen (AID 1153).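 Note: score merges spot fluorescence with signal-to-noise ratio from the scanned slide images.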 Particulars: higher = more signal.
Assay [3] can be described thus: plasmodial surface anion channel blockers, osmotic lysis – cell-based, P. falciparum Indochina, OD700, 1 h, primary screen (AID 1154). Particulars: P. falciparum Indochina infected RBC osmotic lysis, higher = more signal, called active from +8 up or from −8 down.
A short description of assay [4]: plasmodial surface anion channel blockers, osmotic lysis – cell-based, P. falciparum Indochina, OD700, 2 h, primary screen (AID 1155).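 Note: lysis reports solute entry through the parasite surface anion channel PSAC.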 Particulars: P. falciparum Indochina infected erythrocytes, higher = more signal, called active from +8 up or from −8 down.
Assay [5] is described as follows: changes in parasitized red cell lysis, either direction – P. falciparum Indochina, OD700, 3 h, PSAC antagonist project, primary screen (AID 1156). The settings on record: P. falciparum-infected erythrocytes, osmotic lysis, higher = more signal, called active from +8 up or from −8 down.
Assay [6] is described as follows: plasmodial surface anion channel blockers, osmotic lysis – cell-based, P. falciparum Indochina, OD700, 18 h, primary screen (AID 1157). The settings on record: P. falciparum Indochina infected erythrocytes, osmotic lysis OD700, 18 h; higher = more signal, called active from +8 up or from −8 down.
Assay [7] is described as follows: S6 kinase pathway phospho-S6 level changes – cell-based, A549, cytoblot, luminescence, serum-stimulated, primary screen (AID 1158).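 Note: serum-stimulated A549 lung adenocarcinoma cells; signal is phosphorylated S6 detected by cytoblot immunostaining with HRP secondary.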 The settings on record: 5 h, higher = more signal.
The target in assay [8] is NADPH oxidase 2 (Homo sapiens) (UniProt P04839). Kind of assay: compounds shifting NOX2 Amplex Red fluorescence – cell-based, HEK293-NOX2, PMA-stimulated, NOX inhibitor project, primary screen (AID 1159). Note: test concentration not given here. Particulars: 45 min, higher = more signal, called active from +8 up or from −8 down.
NADPH oxidase 2 (Homo sapiens), sequence (P04839 whole entry, looked up): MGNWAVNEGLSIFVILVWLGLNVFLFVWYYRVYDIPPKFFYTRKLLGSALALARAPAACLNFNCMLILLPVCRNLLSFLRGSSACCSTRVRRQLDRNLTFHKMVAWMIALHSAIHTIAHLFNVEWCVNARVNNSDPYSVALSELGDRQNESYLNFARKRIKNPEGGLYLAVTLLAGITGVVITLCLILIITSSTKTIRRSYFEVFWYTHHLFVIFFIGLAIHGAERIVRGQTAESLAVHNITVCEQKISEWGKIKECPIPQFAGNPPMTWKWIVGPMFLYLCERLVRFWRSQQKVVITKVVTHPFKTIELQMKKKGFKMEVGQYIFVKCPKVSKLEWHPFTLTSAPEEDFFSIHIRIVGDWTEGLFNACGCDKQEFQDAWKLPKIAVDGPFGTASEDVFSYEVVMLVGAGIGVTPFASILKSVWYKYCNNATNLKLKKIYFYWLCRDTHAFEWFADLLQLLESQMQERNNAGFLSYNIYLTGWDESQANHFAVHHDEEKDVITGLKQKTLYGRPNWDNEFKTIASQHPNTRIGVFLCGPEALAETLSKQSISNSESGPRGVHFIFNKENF
Assay [9] has as its target NADPH oxidase 4 (Homo sapiens) (UniProt Q9NPH5). The assay can be described thus: compounds shifting NOX4 Amplex Red fluorescence – cell-based, HEK293-NOX4, tetracycline-induced, NOX inhibitor project, primary screen (AID 1160). Particulars: HEK293-NOX4, Amplex Red H2O2 fluorescence, 45 min; higher = more signal, called active from +8 up or from −8 down.
Assay [10] has as its target NADPH oxidase 5 (Homo sapiens) (UniProt Q96PH1). The assay can be described thus: compounds shifting NOX5 Amplex Red fluorescence – cell-based, HEK293-NOX5, NOX inhibitor project, primary screen (AID 1161). Particulars: HEK293-NOX5, ionomycin, 45 min, higher = more signal.
A short description of assay [11]: compound effects on lung adenocarcinoma cell viability – A549, calcein-AM fluorescence, 48 h, basal, profiling panel (AID 1162). Note: test concentration not given here. The settings on record: higher = more signal.
The nature of assay [12]: compound effects on differentiated 3T3-L1 adipocyte viability – cell-based, 3T3-L1 adipocytes, calcein-AM fluorescence, 48 h, basal, profiling panel (AID 1163). Note: test concentration not given here. The settings on record: 3T3-L1 adipocytes viability, higher = more signal.
Assay [13] in a line: compound effects on hepatocellular carcinoma cell viability – HepG2, calcein-AM fluorescence, 48 h, basal, profiling panel (AID 1164). Note: test concentration not given here. Particulars: higher = more signal.
Assay [14] in a line: compound effects on multiple myeloma cell viability – MM1S, calcein-AM fluorescence, 48 h, basal, profiling panel (AID 1165).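 Note: viability of MM1S multiple myeloma cells under basal unstimulated conditions; test concentration not given here.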 Particulars: higher = more signal.
Assay [15] can be described thus: calcein-AM signal in unstimulated myeloma cells – cell-based, calcein-AM fluorescence, 48 h, PK04 Diversity Set, profiling panel (AID 1166).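 Note: cells grown under basal conditions without added stimulus; test concentration not given here.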 The settings on record: RPMI8226 myeloma viability, higher = more signal.
The nature of assay [16]: JC-1 mitochondrial signal, unstimulated HepG2 cells – cell-based, JC-1 fluorescence, 24 h, 100 nL compound, profiling panel (AID 1167). Note: test concentration not given here. The settings on record: HepG2 mitochondrial potential, higher = more signal.
Assay [17] is described as follows: JC-1 mitochondrial signal, unstimulated adipocytes – cell-based, JC-1 fluorescence, 3T3-L1 adipocytes, 24 h, 100 nL compound, profiling panel (AID 1168). Note: test concentration not given here. Particulars: JC-1 mitochondrial fluorescence, higher = more signal, called active from +8 up or from −8 down.
Assay [18] can be described thus: JC-1 mitochondrial signal, unstimulated myeloma cells – cell-based, JC-1 fluorescence, RPMI8226, 24 h, 100 nL compound, profiling panel (AID 1169). Note: test concentration not given here. Particulars: JC-1 mitochondrial potential fluorescence, higher = more signal.
A short description of assay [19]: JC-1 mitochondrial signal, unstimulated MM1S myeloma – cell-based, JC-1 fluorescence, 24 h, 100 nL compound, profiling panel (AID 1170). Note: test concentration not given here. Particulars: MM1S mitochondrial potential, higher = more signal.
The nature of assay [20]: resazurin metabolic signal in A549 cells – cell-based, resazurin fluorescence, 24 h, PK04 Diversity Set, profiling panel (AID 1171). Note: test concentration not given here. The settings on record: A549 viability, higher = more signal, called active from +8 up or from −8 down. In general terms: Alamar Blue is a resazurin reagent that responds to reducing activity.

Active and inactive are the calls of the source.

NADPH oxidase 4 (Homo sapiens), sequence (Q9NPH5 whole entry, looked up): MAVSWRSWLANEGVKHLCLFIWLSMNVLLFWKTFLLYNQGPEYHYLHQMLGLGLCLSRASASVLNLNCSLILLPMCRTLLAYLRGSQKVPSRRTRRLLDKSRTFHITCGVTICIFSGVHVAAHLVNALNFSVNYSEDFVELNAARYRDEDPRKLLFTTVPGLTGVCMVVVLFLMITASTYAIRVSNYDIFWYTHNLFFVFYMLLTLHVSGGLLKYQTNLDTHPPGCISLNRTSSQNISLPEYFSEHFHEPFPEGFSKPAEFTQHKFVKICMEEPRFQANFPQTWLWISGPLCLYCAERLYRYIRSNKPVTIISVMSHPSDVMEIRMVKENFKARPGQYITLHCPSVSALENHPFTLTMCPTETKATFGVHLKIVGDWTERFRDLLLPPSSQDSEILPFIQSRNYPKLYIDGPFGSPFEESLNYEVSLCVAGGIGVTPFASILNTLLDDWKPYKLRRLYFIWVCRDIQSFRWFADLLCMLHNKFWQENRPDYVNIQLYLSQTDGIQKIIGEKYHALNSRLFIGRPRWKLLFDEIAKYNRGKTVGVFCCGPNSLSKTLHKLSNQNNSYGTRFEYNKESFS
NADPH oxidase 5 (Homo sapiens), sequence (Q96PH1 whole entry, looked up): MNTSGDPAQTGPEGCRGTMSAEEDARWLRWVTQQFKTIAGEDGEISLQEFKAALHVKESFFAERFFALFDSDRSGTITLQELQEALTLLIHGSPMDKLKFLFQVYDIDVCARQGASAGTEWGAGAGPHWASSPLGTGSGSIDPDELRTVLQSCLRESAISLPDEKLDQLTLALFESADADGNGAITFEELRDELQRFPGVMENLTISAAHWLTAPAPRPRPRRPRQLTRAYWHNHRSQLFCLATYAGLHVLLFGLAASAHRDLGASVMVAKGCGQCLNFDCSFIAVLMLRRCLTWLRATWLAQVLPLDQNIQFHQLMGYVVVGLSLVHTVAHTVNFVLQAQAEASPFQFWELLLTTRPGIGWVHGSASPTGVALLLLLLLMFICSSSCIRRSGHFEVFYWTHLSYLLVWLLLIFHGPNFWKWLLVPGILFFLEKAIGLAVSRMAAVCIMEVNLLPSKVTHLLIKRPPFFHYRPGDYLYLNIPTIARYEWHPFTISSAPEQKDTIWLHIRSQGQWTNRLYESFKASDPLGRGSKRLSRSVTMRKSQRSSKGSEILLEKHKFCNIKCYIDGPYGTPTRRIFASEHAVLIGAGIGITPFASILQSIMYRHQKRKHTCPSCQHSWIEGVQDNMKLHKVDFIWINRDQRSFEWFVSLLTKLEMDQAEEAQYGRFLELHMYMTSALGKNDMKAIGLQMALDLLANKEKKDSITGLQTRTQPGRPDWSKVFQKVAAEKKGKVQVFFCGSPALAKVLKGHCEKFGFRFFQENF

For `C=C(CCCC)C(=O)CC[C@H](OC(C)=O)c1ccccc1OCCO`, the z-score in assay [1] was 0.0371 (inactive); in assay [3], 5.66 (inactive); in assay [4], -0.686 (inactive); in assay [5], 2.15 (inactive); in assay [6], -1.83 (inactive); in assay [7], 1.68. In addition, the z-score in [8] was -1.56 (inactive); in assay [9] it was -0.397 (inactive); in [10] it was -2.19; in [11] it was -0.655; in assay [12], 1.66; in assay [13] it was -0.713. Besides, the z-score is -3.29 in assay [14]; -2.91 in assay [15]; 0.103 in assay [16]; 0.98 (inactive) in [17]; -0.706 in assay [18]; 0.346 in assay [19]. In assay [20], the z-score is -1.24 (inactive). Moreover, in assay [2], the composite z-score is 0.149.

In the case of `C=C(COC)C(=O)CC[C@@H](OC(=O)c1cccnc1)c1cccc(OCCO)c1`, the z-score in assay [1] was 0.857 (inactive); in assay [3], 13.9 (active); in assay [4], 1.86 (inactive); in [5], 1.21 (inactive); in [6], 0.454 (inactive); in assay [7], 0.28. The z-score in [8] was -3.15 (inactive); in assay [9], -0.703 (inactive); in assay [10], -1.33; in assay [11] it was -0.0547; in assay [12], 0.627; in [13] it was -0.714. Also, the z-score in assay [14] is -3.31; in assay [15] it was -1.71; in [16], 0.082; in [17] it was 0.195 (inactive); in assay [18] it was -0.26; in assay [19] it was -1.78. For the same compound, the z-score in assay [20] was 0.9 (inactive). In addition, in assay [2], the composite z-score was 0.571.

For `CCCC=C(CCC)[C@@H](NC(=O)c1ccco1)c1ccc(C(=O)OC)cc1`, the z-score is -1.68 (inactive) in assay [1]; -0.687 (inactive) in [3]; 0.324 (inactive) in assay [4]; 0.893 (inactive) in assay [5]; 1.11 (inactive) in [6]; -0.277 in assay [7]. In addition, the z-score was -0.0272 (inactive) in assay [8]; 1.46 (inactive) in [9]; 1.99 in assay [10]; -4.29 in assay [11]; -1.72 in assay [12]; -5.68 in assay [13]. Besides, the z-score is -3.26 in [14]; -4.76 in assay [15]; -4.88 in assay [16]; -0.458 (inactive) in assay [17]; -0.736 in [18]; -2.86 in [19]. In addition, in [20], the z-score was 6.91 (inactive). In [2], this compound yielded a composite z-score of 0.48.

As to `NC(=O)N1C(=O)C2C(C1=O)C1C=C(CCCO)C2C(c2ccc(CN3CCCC3)cc2)N1Cc1cccc(OC(F)(F)F)c1` (stereo not given), the z-score was -0.267 (inactive) in assay [1]; 1.86 (inactive) in [3]; 0.63 (inactive) in assay [4]; 0.0703 (inactive) in assay [5]; 0.208 (inactive) in assay [6]; -0.267 in assay [7]. For the same compound, the z-score in assay [8] was -1.4 (inactive); in assay [9], -0.76 (inactive); in [10], -1.04; in assay [11] it was 0.0272; in assay [12] it was -0.0602; in [13] it was -0.215. The z-score is -3.34 in [14]; -0.614 in assay [15]; 0.221 in assay [16]; -0.348 (inactive) in assay [17]; 0.708 in assay [18]; -0.275 in assay [19]. Besides, in assay [20], the z-score was 0.657 (inactive). The compound further showed a composite z-score in assay [2] of -0.101.

Consider `C=CCC(OC(C)=O)[C@@H]1[C@@H](N(Cc2ccc(-c3cccc(C(F)(F)F)c3)o2)C(=O)Cc2ccc(OC)cc2)c2cc(OCCCO)ccc2N1C(=O)c1ccc2ccccc2n1` (stereo not given in full), for which the z-score is -0.797 (inactive) in assay [1]; 0.83 (inactive) in assay [3]; 0.74 (inactive) in assay [4]; 0.959 (inactive) in [5]; 0.289 (inactive) in assay [6]; 0.342 in assay [7]. The z-score was -0.236 (inactive) in assay [8]; -1.23 (inactive) in assay [9]; -1.45 in assay [10]; -0.0093 in [11]; 0.341 in assay [12]; 0.279 in assay [13]. The z-score in assay [14] is -1.2; in assay [15] it was -2.3; in assay [16] it was 2.12; in [17], 0.253 (inactive); in assay [18], -0.616; in assay [19], 1.42. Moreover, the z-score in [20] was -1.25 (inactive). This compound returned a composite z-score in [2] of -0.0046.

The record behind these values is PubChem BioAssay.
